Measurements from PubChem BioAssay AID488890 (Southern Research Specialized Biocontainment Screening …, 2010).
The whole screen tested about 320,000 compounds, of which about 1,300 (0.41%) were called active. Not shown: some 3% with an inconclusive outcome. How the calls were made is not given here. The list is a sample of the results. Measured potencies and affinities stand elsewhere.

Test: growth inhibition of non-replicating M. tuberculosis (AID 488890);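 further: plate controls were DMSO cells for no effect and high antibiotic wells for full effect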
Conditions: Mycobacterium tuberculosis non-replicating, at 25 µM, stronger effect = higher value

Compound | inhibition [%]
CC(=O)Oc1ccc(/C=N/NC(=O)CCSc2ccccc2)cc1 | 9.49
O=C(COc1ccccc1F)Nc1ccc2c(c1)OCCO2 | 52.5
COc1ccc(/C=N/OCC(=O)Nc2ccc3c(c2)OCO3)c(OC)c1 | 59.9
Cc1cc(NC(=O)CO/N=C/c2ccc3c(c2)OCO3)ccc1Br | -0.49
COC(=O)COc1cccc(NC(=O)C(c2ccccc2)c2ccccc2)c1 | 3.23
CC(=O)Nc1cccc(OCC(=O)Nc2ccccc2)c1 | -8.67
COC(=O)N/N=C/c1cccc(OCCSc2ccc(Cl)cc2)c1 | 74.7
CCC(=O)c1ccc(OCC(=O)Nc2ccc3c(c2)OCCO3)cc1 | 69.5
COc1cc(OC)cc(C(=O)OCc2cc3ccccc3[nH]c2=O)c1 | -16
COc1ccc(NC(=O)/C(=C/c2cccs2)NC(=O)c2ccco2)cc1 | -0.67
Nc1cc(N)nc(SCC(=O)Nc2ccc3c(c2)OCO3)n1 | 2.02
CS(=O)(=O)Oc1ccc(/C=N/NC(=O)c2ccncc2)cc1 | 60.2
O=c1cc(-c2ccccc2)nc2nc(SCc3ccccc3)[nH]n12 | 60.3
O=C(CCn1c(=S)oc2ccccc21)Nc1ccccc1Br | -5.39
O=C(O)c1ccc2c(c1)C(=O)N(NC(=O)c1ccccc1)C2=O | -12.7
COC(=O)c1ccc(NC(=O)COc2ccc3c(c2)OCO3)cc1 | 79.3
CCc1ccccc1NC(=O)COc1ccc2c(c1)OCO2 | 65.4
CC1=C(C(=O)Nc2ccccc2C(F)(F)F)C(c2sccc2C)NC(=S)N1 (centres undefined) | -0.9
Cn1c(=O)c(-c2ccccc2)c(O)c2ccccc21 | 23.1
COc1ccc(Oc2c(O)c3ccccc3n(C)c2=O)cc1 | 9.82
CCCCn1c(=O)c(C(=O)Nc2ccccc2)c(O)c2ccccc21 | -12.7
CCCCn1c(=O)c(C(=O)Nc2ccccc2C)c(O)c2ccccc21 | -11.7
CC(C)NC(=O)c1c(O)c2cccc3c2n(c1=O)CCC3 | 11.9

Compound | inhibition [%]
CCCCCn1c(=O)c(C(=O)Nc2ccccc2Cl)c(O)c2ccccc21 | -6.13
CCCCCCn1c(=O)c(C(=O)Nc2cccc(C)n2)c(O)c2ccccc21 | -13.9
CCCCCn1c(=O)c(-c2nc3ccccc3[nH]2)c(O)c2ccccc21 | 1.53
CNC(=O)c1c(O)c2cccc3c2n(c1=O)CCC3 | 45.4
CCCCCn1c(=O)c(C(=O)Nc2ccccc2)c(O)c2ccccc21 | 16.7
CC1C/C(=N\NC(=O)c2ccc(NS(=O)(=O)c3ccc(Br)cc3)cc2)CC(C)(C)C1 (centres undefined) | -12.6
Cc1nc(CCNC(=O)COc2ccccc2)cs1 | -16
CCCC(=O)n1nc(-c2ccc(Cl)cc2)nc1SC | 64.9
O=C(CSc1nnc(Nc2ccccc2)s1)Nc1ccc(S(=O)(=O)N2CCOCC2)cc1 | 6.81
Cc1cccc(N2CCN(C(=O)c3cc(=O)[nH]c4ccccc34)CC2)c1C | 24.4
CCCC(C)C1c2c(c(C)c(C)oc2=O)Oc2c(C)c(C)oc(=O)c21 (centres undefined) | 25.8
O=C1c2ccccc2C(=O)N1OS(=O)(=O)c1ccccc1 | 19
Cc1nn(C)cc1/C=N\NC(=O)c1ccc2c(c1)c(C)c(C)n2Cc1ccccc1 | -7.16
CCOc1ccccc1NC(=O)NCc1ccccc1F | 13.2
COc1ccc(/C=N/NC(=O)c2cccc(NC(=O)c3ccccc3)c2)c(C(=O)O)c1OC | 31.1
Cc1c(CCC(=O)N[C@@H](C)C(=O)O)c(=O)oc2cc3occ(-c4ccccc4)c3cc12 | 0.57
NS(=O)(=O)c1cc(C(=O)NCCc2ccccn2)ccc1Cl | 7.03
Cc1ccc(/C=N/NC(=O)c2ccc(C(=O)N/N=C/c3ccc(C)s3)o2)s1 | -14.7
Cc1ccc(-n2c(C)cc(/C=N/NC(=O)c3ccncc3)c2C)c(C)c1 | 73.9
O=C(N/N=C/c1cccn1-c1ccccc1)c1ccncc1 | 52.4
Cc1ccc(/C=N/NC(=O)c2ccccn2)s1 | 59.8
Cc1ccsc1/C=N/NC(=O)c1ccc([N+](=O)[O-])cc1 | -7.45
Cc1cccc(C)c1-n1c(C)cc(/C=N/NC(=O)c2ccncc2)c1C | 78

Compound | inhibition [%]
Cc1ccsc1/C=N/NC(=O)c1cccnc1 | -17.1
Cn1cccc1/C=N/NC(=O)c1cccnc1 | 6.3
Nn1c(SCC(=O)NC2CCCCC2)nnc1-c1ccccc1F | 9.14
COC(=O)Nc1ccc(S(=O)(=O)N2CCCC(C(=O)Nc3cccc4c3OCCO4)C2)cc1 (centres undefined) | 17.4
Cc1ccc(C(=O)N/C(=C/c2ccc(Cl)cc2)C(=O)Nc2cccc(C(=O)O)c2)cc1 | 17
Cc1cc(NC(=O)CCC(=O)N(CC(=O)NCC2CCCO2)c2ccc(C)c(C)c2)no1 (centres undefined) | -4.55
COc1nc(NCCO)nc(Nc2ccc([N+](=O)[O-])cc2)n1 | -18
CSc1ccc(CCNC(=O)C2CCCN(c3nn4c(=O)cc(C)nc4s3)C2)cc1 (centres undefined) | 5.95
CC1(C(O)(C#CCN2CCCCC2)c2ccccc2)CCCC1 (centres undefined) | 3.27
Clc1ccc(Cl)c(-c2nc(-c3ccncc3)no2)c1 | -30.7
CCc1ccc(OCC(=O)N2CCN(c3ccccc3F)CC2)cc1 | 52.6
COC(=O)c1ccccc1NC(=O)COC(=O)c1cccnc1 | 2.43
Cc1cccc(CN2CCSCC2)c1 | 21.4
Cc1ccc(NC(=O)CNC(=O)c2ccc(C)s2)nc1 | -9.04
O=C(N/N=C/c1cc(Br)c(Br)o1)c1cccnc1 | 40.9
O=C(N/N=C\c1cc(Br)cs1)c1ccncc1 | 71.3
O=C(N/N=C\c1ccncc1)c1ccc(Br)s1 | 15.2
Cc1ccc(/C=N/NC(=O)c2cccnc2)s1 | 75.2
Cc1ccc(/C=N/NC(=O)c2ccc(-c3ccccc3)cc2)o1 | 4.22
O=C(N/N=C/c1ccc(Br)s1)c1cccs1 | 79.8
Cc1ccc(/C=N/NC(=O)c2cccnc2)o1 | 7.34
O=C(N/N=C/c1cc(Br)cc(Br)c1O)c1ccncc1 | 57.1
COc1cc(NS(=O)(=O)c2ccc(NC(=S)NC(=O)c3ccc(F)cc3)cc2)nc(OC)n1 | 42.3

Compound | inhibition [%]
CCn1c(CN2CCOCC2)nnc1SCC(=O)Nc1cccc(C)c1 | -3.97
O=C(NCCC(=O)N1CCC2(CC1)NCCc1[nH]cnc12)c1ccc(Br)cc1 | 10.4
Cn1ncc2c(Nc3ccc(Br)cc3)nc(Nc3ccc(Br)cc3)nc21 | 9.77
O=C(N/N=C/c1cn(-c2ccccc2)nc1-c1cccs1)c1ccncc1 | 48.3
O=C(N/N=C/c1cn(-c2ccccc2)nc1-c1cc2ccccc2o1)c1ccncc1 | 42.8
COc1ccc(N=C2NC(=O)C(CC(=O)NCCc3ccc(OC)c(OC)c3)S2)cc1 (centres undefined) | 14.1
CC(NC(=O)c1ccc2c(=O)n3c(nc2c1)CCC3)c1ccc(S(N)(=O)=O)cc1 (centres undefined) | -7.93
Cc1ccc(S(=O)(=O)N2CCCN(C(=O)c3cc4ccccc4[nH]3)CC2)cc1 | 11.2
COc1cccc(NC(=O)NNS(=O)(=O)c2ccc(OC)cc2OC)c1 | -16.4
CN1CCN(C(c2cccnc2)c2ccc3cccnc3c2O)CC1 (centres undefined) | 28.6
Oc1c(C(c2ccccn2)N2CCCCC2)cc(Cl)c2cccnc12 (centres undefined) | 75.4
CCCCOc1ccc(NC(=O)CSc2nnnn2C)cc1 | 18.5
Cn1cccc1/C=C1/C(=O)NC(=O)N(Cc2ccc(F)cc2)C1=O | 74.5
Cn1cccc1/C=C1\C(=O)NC(=O)N(Cc2ccccc2)C1=O | 73
CC1CN(c2nc3ccccn3c(=O)c2C=O)CC(C)O1 (centres undefined) | 1.76
CCn1nnc(NC(=O)c2ccc(-c3ccccc3[N+](=O)[O-])o2)n1 | 9.81
CCCn1nnc(NC(=O)c2ccc(-c3cccc(Cl)c3)o2)n1 | 59.5
CCn1nnc(NC(=O)Cc2ccc(Cl)cc2)n1 | 11.1
CCn1nnc(NC(=O)c2ccc(Br)o2)n1 | -5.58
CCCCc1ccc(-c2nc(-c3ccncc3)no2)cc1 | 22.1
CC1=C(C(=O)Nc2ccccc2)S(=O)(=O)CCO1 | 68.2
Cc1ccc(NC(=O)c2ccccc2)cc1 | 25.8
CCOc1cc(C(=O)Nc2cc(=O)n(C)c(=O)n2C)cc(OCC)c1OCC | 1.17

Compound | inhibition [%]
Cc1cc(Cl)ccc1C(=O)C1CCCN(C(=O)c2cc(C(C)C)no2)C1 (centres undefined) | 45.6
CCCCNC(=O)N1CCc2[nH]c3ccccc3c2C1 | 5.76
CCc1ccccc1NC(=O)N1CCc2ccccc2C1 | -17.5
Cc1cn(C(=O)c2cccc(Br)c2)c(C)n1 | -0.97
COC(=O)C1=NN(C(=O)c2cccc(Br)c2)C(O)(c2ccc(Cl)cc2)C1 (centres undefined) | 75.6
COC(=O)C1=NN(C(=O)c2ccc(Cl)cc2)C(O)(c2ccccc2)C1 (centres undefined) | 79.6
CCOC(=O)N1N=C(C)CC1(O)c1ccccc1 (centres undefined) | -14.8
CCOC(=O)C1=NN(C(=O)c2ccccc2)C(O)(c2ccc(C)cc2)C1 (centres undefined) | 73.7
COC(=O)C1=NN(C(=O)c2ccccc2)C(O)(c2ccc([N+](=O)[O-])cc2)C1 (centres undefined) | 21.5
OCCC1CN(Cc2nc3ccccc3s2)CCN1C1CCCC1 (centres undefined) | -3.44
O=C(CSc1nnc2ccccn12)N1CCc2ccccc2C1 | -9.62
Cc1ccccc1CN1C(=O)/C(=C\c2ccc(C(=O)NCCN3CCOCC3)cc2)Sc2ccccc21 | 34.3
O=C(COC(=O)c1cccnc1Cl)Nc1cc(S(=O)(=O)N2CCOCC2)ccc1Cl | -5.03
O=C(CC1CCCCC1)NCC1CCCO1 (centres undefined) | 69.3
Cc1ccc(N(Cc2cc3ccc(C)cc3[nH]c2=O)S(=O)(=O)c2ccccc2)c(C)c1 | 3.45
CCCCOC(=O)C1CCCC(C)N1 (centres undefined) | 0.64
CCCCOC(=O)C1CCC[C@@H](C)N1 (some centres undefined) | -6.13
Cc1ccc(NC(=O)COC(=O)CN2C(=O)C3CCCCC3C2=O)cc1S(=O)(=O)N1CCOCC1 (centres undefined) | 6.8
O=C1NCCCC1C(=O)N/N=C/c1cc([N+](=O)[O-])ccc1O (centres undefined) | 15.8
O=C(N/N=C/c1cc([N+](=O)[O-])ccc1O)NC12CC3CC(CC(C3)C1)C2 | 54.2
O=C(N/N=C/c1cc([N+](=O)[O-])ccc1O)C1C2CCCCC21 (centres undefined) | 77.2
CCNC(=O)C(=O)N/N=C/c1cc([N+](=O)[O-])ccc1O | 27.1
